Drawing on PubChem BioAssay (Tox21), this text covers Potency and outcome for seven compounds.

Unmarked numbers belong to inactive results. Inconclusive results are not listed. Activity calls are given as the source filed them. Unless noted, calls follow the shape of the full dose curve.

A short description of assay [1]: Nuclear factor erythroid 2-related factor 2/antioxidant responsive element (Nrf2/ARE) small molecule agonists: qHTS cell viability counter screen in human keratinocytes (AID 1919968; active = well fitted cell-killing curve with a large enough effect in the repeat runs; also: nearly all actives have a fitted effect of over 55% in size; also: potency is read from the fitted curve at half-maximal effect). In outline:
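HaCaT ARE reporter line, 1,500 cells/well; 5 h settle, 37 C/5% CO2; cpd in DMSO pinned; 23 h exposure; CellTiter-Fluor, 1 h; fluorescence.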
(In general: qHTS replaces the single test concentration by a dilution series.)

Assay [2] is described as follows: Nuclear factor erythroid 2-related factor 2/antioxidant responsive element (Nrf2/ARE) small molecule agonists: luciferase reporter gene qHTS assay in human keratinocytes (AID 1919969). Also: nearly all actives have a fitted effect of over 35% in size. Background: Reporter assays use an easily measured gene product as a stand-in for the process of interest.
Assay [3] addresses Gonadotropin-releasing hormone receptor (Homo sapiens) (UniProt P30968). The assay is described as follows: Human gonadotropin-releasing hormone receptor (GnRHR) small molecule agonists, calcium flux assay in GnRHR-HEK293 cells (AID 1920063). Also: nearly all actives have a fitted effect of over 35% in size. Also: potency is read from the fitted curve at half-maximal effect. The method, boiled down: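 GnRHR-HEK293, 1500 cells/well, 18 h 37 C/5% CO2; Ca dye 1 h 37 C; cpd pinned (DMSO), agonist mode; kinetic FL 480/540, 3 min, 1 s reads; 15 conc, n=3.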

The nature of assay [4]: G protein-coupled receptor (GPCR) small molecule agonists, calcium flux assay: HEK293 wild type cell line counter screen (AID 1920065). The method, boiled down:
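Kinetic fluorescence at Ex/Em 480/540, recorded every second over 3 min, served as the read-out after compound addition. Each compound was tested at 15 concentrations in triplicate on cells pre-loaded with calcium dye for 1 h.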
A general note: A change in cytosolic calcium serves as a functional read-out for many receptors and channels.

Assay [5] is described as follows: p53 small molecule agonists, cell-based qHTS assay with rat liver microsomes (AID 1963578). The method, boiled down:
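Each plate received p53RE-bla cells, then compound, then rat liver microsomes and NADPH (both 0.5 mg/mL final). Plates were held 16 h at 37 C, and beta-lactamase activity was detected with LiveBLAzer over 2 h.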

Assay [6] in a line: p53 small molecule agonists, cell-based qHTS assay with rat liver microsomes: qHTS cell viability counter screen (AID 1963580). Also: nearly all actives have a fitted effect of over 45% in size. The method, boiled down:
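p53RE-bla HCT-116 cells (4,000/well) rested 5 h at 37 C, then given Tox21 compounds in DMSO with rat liver microsomes (0.5 mg/mL final) plus NADPH (0.5 mg/mL final) for 16 h at 37 C. Viability read by CellTiter-Glo luminescence after 30 min at room temperature.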

A short description of assay [7]: p53 small molecule agonists, cell-based qHTS assay: qHTS cell viability counter screen (AID 1963581). Also: nearly all actives have a fitted effect of over 45% in size. In outline:
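HCT-116 p53RE-bla cells, 4,000/well, plated 5 h before compound pin transfer; 16 h at 37 C; bla substrate 2 h RT; then CellTiter-Glo, 30 min RT, luminescence.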

A short description of assay [8]: p53 small molecule agonists, cell-based qHTS assay (AID 1963582; active = well fitted activation curve with a large enough effect in the signal ratio in the repeat runs, not every such curve was filed as active; the % refers to the signal ratio). In outline: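 Reporter line: p53RE-bla. Pre-incubation 5 h, 37 C, 5% CO2; compound (DMSO, pin tool) 16 h, 37 C; B/G FRET substrate 2 h RT; fluorescence intensity read.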
The target of assay [9] is 5-hydroxytryptamine receptor 2A (Homo sapiens) (UniProt P28223). The assay is described as follows: 5-hydroxytryptamine receptor 2A (HTR2A) small molecule antagonists, cell-based qHTS assay (AID 1963586). Also: nearly all actives have a fitted effect of over 45% in size. In outline: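 Antagonist-mode intracellular calcium assay: DOI (4 nM) added after 5 min compound pre-incubation at room temperature to dye-loaded HTR2A-CHO cells. Fluorescence followed for 3 min, sampled every second.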
Chain of 5-hydroxytryptamine receptor 2A (Homo sapiens) (P28223 whole entry, looked up): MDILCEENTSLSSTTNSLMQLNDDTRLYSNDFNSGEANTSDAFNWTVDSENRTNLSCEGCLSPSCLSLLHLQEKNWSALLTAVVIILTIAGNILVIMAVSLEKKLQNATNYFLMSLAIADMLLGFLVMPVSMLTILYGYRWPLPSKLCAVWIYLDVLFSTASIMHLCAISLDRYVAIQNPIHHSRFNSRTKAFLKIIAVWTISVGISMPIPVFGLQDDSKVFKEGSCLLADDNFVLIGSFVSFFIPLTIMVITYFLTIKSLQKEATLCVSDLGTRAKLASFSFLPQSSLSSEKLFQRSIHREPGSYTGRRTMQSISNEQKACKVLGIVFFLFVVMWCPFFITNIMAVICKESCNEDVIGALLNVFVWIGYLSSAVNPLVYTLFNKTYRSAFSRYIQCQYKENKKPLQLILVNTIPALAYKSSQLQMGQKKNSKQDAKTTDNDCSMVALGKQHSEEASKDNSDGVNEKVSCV

Assay [10] has the same target. Kind of assay: 5-hydroxytryptamine receptor 2A (HTR2A) small molecule agonists, cell-based qHTS assay (AID 1963587). Also: nearly all actives have a fitted effect of over 30% in size. The method, boiled down:
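HTR2A-CHO cells, plated 18 h at 37 C/5% CO2, dye-loaded 1 h at 37 C; compounds in DMSO added by pin tool (agonist mode). Intracellular calcium flux read as kinetic fluorescence on FDSS over 2 min at 1 s intervals.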

Assay [11] concerns the target Muscarinic acetylcholine receptor M1 (Homo sapiens) (UniProt P11229). The assay is described as follows: Cholinergic receptor muscarinic 1 (CHRM1) small molecule antagonists, cell-based qHTS assay (AID 1963588). Also: nearly all actives have a fitted effect of over 40% in size. The method, boiled down: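 CHRM1-CHO calcium-flux assay, antagonist mode. Cells were seeded 18 h, dye-loaded 1 h at 37 C and given compound for 5 min at RT, then acetylcholine was added at 50nM. FDSS fluorescence was read 3 min; 15 concentrations, three runs.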

The target is the same in assay [12]. The assay is described as follows: Cholinergic receptor muscarinic 1 (CHRM1) small molecule agonists, cell-based qHTS assay (AID 1963589). Also: nearly all actives have a fitted effect of over 35% in size. The method, boiled down: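 Human M1 in stable CHO line; 18 h plating, 1 h dye load 37 C; cpd added (agonist mode); Ca2+ fluorescence kinetic read, 1 s intervals; 15 conc, 3 runs.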
The nature of assay [13]: cAMP Responsive Elements (CRE) small molecule agonists, cell-based qHTS assay (AID 1963590). The method, boiled down: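 HEK 293T CRE-bla, 2,000 cells/well, 18 h preincubation 37 C/5% CO2; cpds (DMSO) pinned, 3 h; LiveBLAzer B/G FRET substrate, 2 h RT.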
Assay [14] can be described thus: cAMP Responsive Elements (CRE) small molecule antagonists, cell-based qHTS assay (AID 1963591; active = well fitted inhibition curve with a large enough effect in the signal ratio in the repeat runs, not every such curve was filed as active; the % refers to the signal ratio). In outline: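 Beta-lactamase reporter read by FRET substrate (LiveBLAzer B/G) after 2 h at room temperature. CRE-bla HEK293T cells had received compound plus 0.25 uM (final) NKH477 for 3 h at 37 °C.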
The target in assay [15] is Beta-2 adrenergic receptor (Homo sapiens) (UniProt P07550). The assay is described as follows: Adrenergic beta2 receptor (ADRB2) small molecule antagonists, cell-based qHTS assay (AID 1963592). Also: nearly all actives have a fitted effect of over 50% in size. Also: potency is read from the fitted curve at half-maximal effect. The method, boiled down: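 Cells (CHO, stable ADRB2 overexpression) incubated 18-20hr at 37C; compounds added from DMSO; agonist mix (1nM isoproterenol, 100uM IBMX, 25uM Ro-20-1724) added; 0.5hr RT; d2-cAMP and anti-cAMP-cryptate added; 1hr RT; 665/615 nm read.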
Chain of Beta-2 adrenergic receptor (Homo sapiens) (P07550 whole entry, looked up): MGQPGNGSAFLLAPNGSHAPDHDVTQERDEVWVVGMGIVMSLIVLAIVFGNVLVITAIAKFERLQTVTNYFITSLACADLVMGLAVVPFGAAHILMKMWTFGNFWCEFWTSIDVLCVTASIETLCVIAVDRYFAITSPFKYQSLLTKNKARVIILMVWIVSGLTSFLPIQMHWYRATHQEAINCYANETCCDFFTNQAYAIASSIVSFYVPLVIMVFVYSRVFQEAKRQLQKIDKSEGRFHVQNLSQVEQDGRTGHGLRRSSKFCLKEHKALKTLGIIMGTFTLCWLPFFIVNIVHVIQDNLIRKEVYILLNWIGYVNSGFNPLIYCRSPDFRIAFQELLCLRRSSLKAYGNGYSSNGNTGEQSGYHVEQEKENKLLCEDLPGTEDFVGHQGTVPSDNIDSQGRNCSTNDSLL

Assay [16] has the same target. Kind of assay: Adrenergic beta2 receptor (ADRB2) small molecule agonists, cell-based qHTS assay (AID 1963593).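 Also: CHO cells stably overexpressing human ADRB2.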 The method, boiled down: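 CHO cells stably over-expressing ADRB2 were plated overnight at 37C, then dosed with compounds plus a stimulation mix containing 100uM IBMX and 25uM Ro-20-1724 for 0.5hr at room temperature. cAMP was measured by HTRF competition, 1hr.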

In assay [17] the target is D(2) dopamine receptor (Homo sapiens) (UniProt P14416). Kind of assay: Dopamine D2 receptor (DRD2) small molecule agonists, cell-based qHTS assay (AID 1963594). Also: nearly all actives have a fitted effect of over 35% in size. In outline:
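HEK293 cells stably expressing DRD2 were cultured 24 h at 37 C, then given Ro20-1724 (0.1 mM final) and compounds for 10 min at room temperature. NKH477 (200nM) was then added for 30 min. cAMP was read by HTRF.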

For assay [18] the target is unchanged. The assay is described as follows: Dopamine D2 receptor (DRD2) small molecule antagonists, cell-based qHTS assay (AID 1963595; active = well fitted inhibition curve with a large enough effect in the signal ratio in the repeat runs, with a control signal flat; the % refers to the signal ratio). The method, boiled down:
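Human DRD2 antagonist qHTS measuring cAMP by HTRF. The cells are exposed to compound for 10 min, then to NKH477 (200 nM) and quinpirole (12 nM) for 30 min at RT, with Ro20-1724 (0.1 mM) present throughout.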

Assay [19] is described as follows: p53 small molecule agonists, cell-based qHTS assay with human liver microsomes (AID 1963577).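 Also: p53 response element beta-lactamase reporter cells with liver microsomes plus NADPH.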 The method, boiled down:
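Metabolically competent format: test substances, human liver microsomes and NADPH (both 0.5 mg/mL final) incubated with p53RE-bla cells 16 h at 37 C. Beta-lactamase reporter signal then quantified by fluorescence.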

A short description of assay [20]: p53 small molecule agonists, cell-based qHTS assay with human liver microsomes: qHTS cell viability counter screen (AID 1963579). Also: nearly all actives have a fitted effect of over 45% in size. Also: potency is read from the fitted curve at half-maximal effect. The method, boiled down: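 Tox21 library compounds, delivered from DMSO stocks, were tested on p53RE-bla cells together with 0.5 mg/mL human liver microsomes and 0.5 mg/mL NADPH (final) over 16 h at 37 C; CellTiter-Glo luminescence served as the cytotoxicity measure.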

Chain of Gonadotropin-releasing hormone receptor (Homo sapiens) (P30968 whole entry, looked up): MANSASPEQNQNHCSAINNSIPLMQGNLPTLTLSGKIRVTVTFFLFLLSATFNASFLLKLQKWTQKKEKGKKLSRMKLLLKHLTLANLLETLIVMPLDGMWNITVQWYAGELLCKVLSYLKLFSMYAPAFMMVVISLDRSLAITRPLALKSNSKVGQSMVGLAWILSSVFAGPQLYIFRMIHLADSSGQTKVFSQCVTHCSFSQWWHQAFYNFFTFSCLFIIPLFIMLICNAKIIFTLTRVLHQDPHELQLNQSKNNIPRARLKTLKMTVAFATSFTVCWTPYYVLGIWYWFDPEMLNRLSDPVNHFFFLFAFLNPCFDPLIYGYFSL
Chain of Muscarinic acetylcholine receptor M1 (Homo sapiens) (P11229 whole entry, looked up): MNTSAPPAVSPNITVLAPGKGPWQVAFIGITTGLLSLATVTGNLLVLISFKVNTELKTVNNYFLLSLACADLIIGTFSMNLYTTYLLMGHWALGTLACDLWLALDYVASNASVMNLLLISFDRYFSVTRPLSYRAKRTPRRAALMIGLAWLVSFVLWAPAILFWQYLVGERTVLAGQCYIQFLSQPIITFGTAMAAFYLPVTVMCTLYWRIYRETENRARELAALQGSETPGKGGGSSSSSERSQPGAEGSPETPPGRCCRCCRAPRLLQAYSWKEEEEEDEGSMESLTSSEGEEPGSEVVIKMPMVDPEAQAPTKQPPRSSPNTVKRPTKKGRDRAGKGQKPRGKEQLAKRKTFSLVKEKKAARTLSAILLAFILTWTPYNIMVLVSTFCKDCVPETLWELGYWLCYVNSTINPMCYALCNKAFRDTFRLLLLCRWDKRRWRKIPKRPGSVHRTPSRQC
Chain of D(2) dopamine receptor (Homo sapiens) (P14416 whole entry, looked up): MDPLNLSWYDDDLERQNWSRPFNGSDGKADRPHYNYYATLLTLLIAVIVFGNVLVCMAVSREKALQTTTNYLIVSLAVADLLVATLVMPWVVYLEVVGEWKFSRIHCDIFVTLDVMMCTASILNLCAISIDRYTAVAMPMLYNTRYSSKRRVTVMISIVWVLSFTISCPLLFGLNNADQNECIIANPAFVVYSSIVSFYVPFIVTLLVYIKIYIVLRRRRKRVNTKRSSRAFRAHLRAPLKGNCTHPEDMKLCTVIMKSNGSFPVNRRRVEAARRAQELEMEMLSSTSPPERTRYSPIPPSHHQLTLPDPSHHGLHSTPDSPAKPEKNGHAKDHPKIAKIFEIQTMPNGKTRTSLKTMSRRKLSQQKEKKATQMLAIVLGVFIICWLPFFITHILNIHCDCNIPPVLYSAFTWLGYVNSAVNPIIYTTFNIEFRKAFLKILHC

Regarding `CC(C)CC(C)CC(C)CC(C)COC(=O)c1ccccc1C(=O)OCC(C)CC(C)CC(C)CC(C)C` (centres undefined), the Potency result in assay [1], in assay [2], in [3], in assay [5], in assay [6] and in assay [7] was “inactive” in each case. The Potency result in assay [8], in assay [9], in assay [10], in assay [11], in assay [12] and in assay [13] was “inactive” each time. Moreover, the Potency entry in assay [14], in [15], in [16], in assay [17] and in assay [18] was “inactive” each time. Moreover, in assay [4], the result was inactive.
Consider `N[C@H](C(=O)O)[C@@H](O)c1ccc(O)c(O)c1`, for which the Potency entry in assay [1], in assay [2], in [19], in assay [5], in assay [20] and in assay [6] was “inactive” throughout. For the same compound, the Potency entry in assay [7], in assay [8], in [9], in [10], in [11] and in assay [12] was “inactive” in each case. For the same compound, the Potency result in assay [13], in [14], in [17] and in [18] was “inactive” each time. For the same compound, in assay [4], the outcome was inactive.
Consider `CCCCCCCCCCCCCC[n+]1ccccc1`, for which the Potency is 27.3 µM (active) in assay [1], 34.7 µM (active) in assay [3] and 32.4 µM (active) in assay [20]. For the same compound, the Potency result in [2], in [19], in [17] and in [18] was “inactive” in each case. The outcome in assay [4] was inactive.
Take `CCCCc1ccc2c(n1)[C@@H](c1ccc(OC)cc1C[C@H](C)C(=O)O)[C@H](C(=O)O)[C@H]2c1ccc2c(c1)OCO2`: the Potency entry in assay [1], in assay [2], in [19], in [5], in assay [20] and in assay [6] was “inactive” throughout. Also, the Potency result in assay [7], in [8], in assay [9], in assay [10], in assay [11] and in assay [12] was “inactive” each time. The Potency entry in assay [15], in assay [16], in [17] and in [18] was “inactive” each time. Besides, the outcome in assay [4] was inactive.
Take `CC1=CCC2C(C1)C2(C)C` (centres undefined): the Potency entry in assay [1], in assay [2], in [19], in assay [5], in [20] and in assay [6] was “inactive” throughout. Moreover, the Potency entry in assay [7], in assay [8], in assay [9], in assay [10], in [11] and in assay [12] was “inactive” in each case. Also, the Potency entry in assay [13], in assay [14] and in [18] was “inactive” in each case. Further, the outcome in [4] was inactive. Besides, in assay [15], the Potency was 27.3 µM (active).
`Cc1ccc(Cl)cc1Cl`: the Potency entry in assay [1], in assay [2], in assay [3], in [5], in assay [20] and in assay [6] was “inactive” throughout. For the same compound, the Potency result in assay [7], in assay [8], in assay [9], in assay [10], in assay [12] and in assay [13] was “inactive” each time. In addition, the Potency result in assay [14], in assay [15] and in [17] was “inactive” throughout. The outcome in assay [4] was inactive.
Consider `CC(C)Oc1ccccc1O`, for which the Potency entry in assay [1], in [2], in assay [3], in [19], in assay [5] and in [20] was “inactive” in each case. In addition, the Potency entry in [6], in assay [8], in assay [9], in assay [10], in assay [11] and in [12] was “inactive” in each case. Moreover, the Potency result in assay [13], in assay [14], in assay [15] and in [16] was “inactive” each time.
